Screens (PubChem)
Nrf2 inh: blocks Nrf2 signaling. actives 2.1% (n = 360,000). A549 ARE-Fluc reporter, luciferase luminescence, 18-24 h. Potency, µM (titrated, usually from 46 µM), without a hit: top-dose activity change, negative = inhibition, hits mostly inhibitors. AID 504444; further: potency means the concentration at half of the fitted maximal effect; on the % scale 0 is the no-effect control and ±100 the full control effect; nearly all actives have a fitted effect of over 60% in size
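Cells were seeded and rested 2 h, then exposed to compounds for 18-24 h. CellTiter-Fluor was read first as a viability measure. BugLite was added 15 min before the final luminescent read of ARE-luciferase activity in A549 cells.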
Giardia kill: kills Giardia lamblia; activity change, % at 7.66 µM, hits read low; Giardia lamblia trophozoite viability; actives 0.15% (n = 340,000); in the data active means activity change below about -80%; inconclusive means between about -30% and that limit;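 further: parasites exposed to compound for two days anaerobically before the ATP read; on the % scale 0 is the no-effect control and ±100 the full control effect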
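Luminescence from cellular ATP indicates surviving trophozoites (100 cells/well) following 48 hrs anaerobic compound treatment at 37 deg C; signal develops 15-30 min at room temperature.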
A549 tox-1: counter-screen for Nrf2 inhibitors: cytotoxicity in A549 cells. A549 ARE-Fluc cells, CellTiter-Fluor viability, 18-24 h. Potency, µM (doses to about 46 µM), for the others: at the top dose activity change, negative = cytotoxicity, actives largely listed as inhibitors. actives 0.16% (n = 390,000); further: potency means the concentration at half of the fitted maximal effect; on the % scale 0 is the no-effect control and ±100 the full control effect
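A549 ARE-Fluc cells in 5% FBS OPTI-MEM, 5000 cells/well, rested 2 h then exposed to compounds in concentration-response for 18-24 h at 37 °C. Viability by CellTiter-Fluor fluorescence (Ex 405/Em 525) after 30 min; luciferase luminescence (BugLite, 15 min, RT) read afterwards.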
mIDH1 inhibitor: inhibitors of human mutant IDH1 R132H. O75874. IDH1-R132H enzyme, NADPH consumption, diaphorase/resazurin fluorescence. Potency, µM (top dose mostly 76.6 µM), without a hit: at the top dose activity change, negative = inhibition, hits mostly inhibitors. actives 0.093% (n = 390,000); further: potency means the concentration at half of the fitted maximal effect; on the % scale 0 is the no-effect control and ±100 the full control effect; nearly all actives have a fitted effect of over 65% in size
Target sequence (O75874 whole entry R132H, stated change not applied): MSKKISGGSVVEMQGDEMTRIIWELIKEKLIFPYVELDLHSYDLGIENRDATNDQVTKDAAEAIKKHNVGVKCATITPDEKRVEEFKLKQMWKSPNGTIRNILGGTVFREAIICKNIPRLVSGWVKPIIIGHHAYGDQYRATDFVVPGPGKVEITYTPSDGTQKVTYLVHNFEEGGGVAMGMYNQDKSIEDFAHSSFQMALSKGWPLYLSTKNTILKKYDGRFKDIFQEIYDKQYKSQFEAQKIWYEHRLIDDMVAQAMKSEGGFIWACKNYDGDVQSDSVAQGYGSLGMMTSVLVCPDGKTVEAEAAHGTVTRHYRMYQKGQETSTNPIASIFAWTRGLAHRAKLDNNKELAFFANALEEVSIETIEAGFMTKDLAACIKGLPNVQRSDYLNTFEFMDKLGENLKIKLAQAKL
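IDH1-R132H (0.5 ug/mL dispensed) in pH 7.5 Tris buffer was preincubated 30 min with compound, then given a substrate mix of 0.016 mM NADPH and 2 mM alpha-KG for 80 min at room temperature; remaining NADPH was read by diaphorase/resazurin fluorescence.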
Nrf2 ARE act: Nrf2 pathway activation | AREc32 ARE-luciferase reporter (MCF7-derived line), luminescence, 24 h | Potency, µM (titrated, usually from 46.1 µM), for the others: top-dose activation, actives largely listed as activators | actives 0.31% (n = 410,000) | AID 624171; further: potency means the concentration at half of the fitted maximal effect; % of control where 0% means no effect; nearly all actives have a fitted effect of over 65% in size
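AREc32 cells carrying an ARE-driven firefly luciferase reporter were seeded at 1000 cells/well in OPTI-MEM with 5% FBS, then exposed to compound for 24 hr at 37 deg C. Luminescence was read with Steady-Glo after 30 min at RT.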
Apoferritin bind: candidate novel general anesthetic via apoferritin binding. actives 0.074% (n = 350,000). apoferritin/1-aminoanthracene competitive binding, fluorescence. AID 485281. P02791. Potency, µM (titrated, usually from 77.5 µM), for inactives: at the highest dose activity change, negative = displacement, actives largely listed as inhibitors; further: potency means the concentration at half of the fitted maximal effect; on the % scale 0 is the no-effect control and ±100 the full control effect; nearly all actives have a fitted effect of over 20% in size
Target sequence (P02791 2-175 limits assumed): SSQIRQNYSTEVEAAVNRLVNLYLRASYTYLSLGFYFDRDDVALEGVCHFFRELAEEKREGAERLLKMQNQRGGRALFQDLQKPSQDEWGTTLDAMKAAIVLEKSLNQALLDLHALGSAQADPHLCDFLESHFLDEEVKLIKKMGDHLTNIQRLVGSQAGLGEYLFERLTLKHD
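Read-out: endpoint 1-AMA fluorescence, excitation 380 nm and emission 535 nm, after compounds sit 10 min at room temperature with 10 uM horse-spleen apoferritin in 50% saturated 1-AMA/PBS. Values come from four-parameter Hill fits.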
FLuc enzyme inh: counter-screen for Nrf2 inhibitors: firefly luciferase enzyme inhibition. actives 4% (n = 1,400). Potency, µM (series often up to 57.5 µM), without a hit: top-dose activity change, negative = inhibition, most hits filed as inhibitors. purified firefly luciferase, luminescence inhibition. shares compounds with Nrf2 inh; further: potency means the concentration at half of the fitted maximal effect; on the % scale 0 is the no-effect control and ±100 the full control effect; nearly all actives have a fitted effect of over 65% in size
A549 tox-2: A549 cytotoxicity, Nrf2 inhibitor counterscreen; shares compounds with Nrf2 inh; actives 2% (n = 1,400); A549 ARE-Fluc cells, cytotoxicity counterscreen; AID 720523; Potency, µM (highest dose often 46.1 µM), inactives show at the top dose activity change, negative = cytotoxicity, most hits filed as inhibitors;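 further: potency means the concentration at half of the fitted maximal effect; cells exposed to compounds for 18 to 24 hours; on the % scale 0 is the no-effect control and ±100 the full control effect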
ARE-Fluc inh: Nrf2 inhibition confirmed, A549 ARE-luciferase | shares compounds with Nrf2 inh | A549 ARE-firefly luciferase reporter, luminescence | Potency, µM (doses to about 46.1 µM), inactives show top-dose activity change, negative = inhibition, hits mostly inhibitors | actives 74% (n = 1,400); further: potency means the concentration at half of the fitted maximal effect; on the % scale 0 is the no-effect control and ±100 the full control effect; nearly all actives have a fitted effect of over 65% in size
IDH1 autofl: autofluorescence interference, mutant IDH1 hit counter-screen; Resorufin detection reagent fluorescence interference, cell-free; 750 tested, under 10 active; inhibition of signal, % at 51.2 µM; shares compounds with mIDH1 inhibitor;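 further: 0% = wells with normal resorufin and full inhibition = wells lacking resorufin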
IDH1 WT: wild-type IDH1 (human) inhibition counterscreen; shares compounds with mIDH1 inhibitor; WT IDH1 enzyme, NADPH diaphorase/resazurin fluorescence; Potency, µM (top dose mostly 115 µM), inactives show at the highest dose activity change, negative = inhibition, hits mostly inhibitors; actives 9% (n = 750); AID 623995;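 further: potency means the concentration at half of the fitted maximal effect; 0% = full WT IDH1 enzyme control and full inhibition = no enzyme wells; nearly all actives have a fitted effect of over 55% in size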
Target sequence (O75874 whole entry, looked up): as the sequence (O75874 whole entry R132H, stated change not applied) above, with H132R counted along it
mIDH1 confirm: inhibits human mutant IDH1 enzyme in cherrypick confirmation; Potency, µM (highest dose often 76.6 µM), for the others: at the highest dose activity change, negative = inhibition, most hits filed as inhibitors; IDH1 R132H enzyme, NADPH diaphorase/resazurin fluorescence; AID 624002; actives 83% (n = 750); shares compounds with mIDH1 inhibitor; further: potency means the concentration at half of the fitted maximal effect; nearly all actives have a fitted effect of over 50% in size
* marks the source's active call; other numbers are inactive results; ? = inconclusive; . = no result shown; [ ] = dose if it differs, or a comment. Rows were chosen to be rich in hits. Some 2.3% of all compounds tested hit in one or more screens of this group. Unless noted, the call rests on the fitted dose curve; in most records, active means well fitted curve in the direction sought with a large enough effect; inconclusive means small, poorly fitted or top-dose-only effect, or another doubt; inactive means no such curve, though single readings can be large; an effect the other way counts as inactive or inconclusive.

SMILES	Nrf2 inh	Giardia kill	A549 tox-1	mIDH1 inhibitor	Nrf2 ARE act	Apoferritin bind	IDH1 autofl	IDH1 WT	mIDH1 confirm	others
CCc1ccc(CNC(=O)CN2C(=O)c3cccnc3Oc3ccc(Cl)cc32)cc1	-15%	.	2%	?	4%	?	-4	1%	-11%
O=C(NC1CCCCC1)C(c1ccc2ncccc2c1)N(Cc1ccc(F)cc1)C(=O)c1cccs1 (stereo unspecified)	?	-5	-17%	-3%	4%	-11%	.	.	.
O=C(O)COc1cccc(NC(=O)c2ccccc2)c1	2%	12	-5%	-13%	2%	-8%	.	.	.
COc1ccc(C(C(=O)Nc2ccc(C(C)C)cc2)N(Cc2ccco2)C(=O)CC2NC(=O)NC2=O)cc1 (stereo unspecified)	-9%	3	-6%	?	3%	-15%	-10	-6%	32µM*
Nc1ccc2c(c1)C(=O)N(c1ccc3ccccc3c1)C2=O	?	8	?	.	.	.	.	.	.
CCOc1ccc(-c2cc(NC(=O)c3ccccc3)c(C(=O)OC)s2)cc1	0%	.	8%	0%	0%	-2%	.	.	.
O=C1NC(=O)/C(=C/c2ccco2)N1	4%	-7	1%	.	1%	.	.	.	.
C[C@@H]1C[C@H]2[C@@H]3C[C@H](F)C4=CC(=O)C=C[C@]4(C)[C@@]3(F)[C@@H](O)C[C@]2(C)[C@@]1(O)C(=O)CO	?	5	-6%	-3%	0%	-4%	.	.	.
Cn1cc(S(=O)(=O)c2cccc(Cl)c2)c(=O)c2cc(F)c(N3CCCCC3)cc21	?	.	0%	?	-1%	-10%	3	3%	13µM*
Cc1ccc(-c2cc(-c3ccco3)c(C#N)c(=O)[nH]2)cc1	-13%	14	-8%	1%	8%	-3%	.	.	.
COc1c(OC(C)=O)ccc(/C=C/c2ccc3cccc(OC)c3n2)c1[N+](=O)[O-]	?	6	?	?	16%	-18%	.	.	.
COc1ccc(N(C(=O)c2ccco2)C(C(=O)NC2CCCCC2)c2ccccc2)cc1 (stereo unspecified)	.	-15	8%	?	-1%	.	-10	-20%	20µM*
Cc1cc(O)c(C(C)C)cc1C1(c2cc(C(C)C)c(O)cc2C)OC(=O)c2ccccc21	?	16	?	16µM*	-3%	-2%	0	-6%	16µM*
CCOC(=O)c1cc(-c2ccccc2)sc1NC(=O)COC(=O)c1cccc(S(N)(=O)=O)c1	-19%	2	-3%	11%	1%	-5%	.	.	.
C=C(C)Cc1c(C)c(C#N)c2nc3ccccc3n2c1N1CCCCC1	21%	-2	-1%	?	0%	-18%	-2	-1%	14µM*
O=C1c2[nH]nc(-c3ccccc3O)c2C(c2ccc(F)cc2)N1Cc1ccco1 (stereo unspecified)	?	-16	?	?	6%	-8%	-7	5%	40µM*
CC[C@H](C)[C@H](NC(=O)[C@H](CCC(=O)O)NC(=O)CNC(=O)[C@@H](NC(=O)[C@@H]1CCCN1C(=O)[C@@H](NC(=O)[C@@H]1CCCN1C(=O)[C@@H]1CCCN1C(=O)[C@H](CC(N)=O)NC(=O)[C@H](CC(N)=O)NC(=O)[C@@H](NC(=O)[C@H](CCSC)NC(=O)[C@H](Cc1c[nH]c2ccccc12)NC(=O)CNC(=O)[C@@H](NC(=O)[C@H](CCC(N)=O)NC(=O)[C@@H](N)CCC(=O)O)[C@@H](C)CC)[C@@H](C)O)[C@@H](C)CC)C(C)C)C(=O)O	.	.	.	.	.	-6%	.	.	.
CCCS(=O)(=O)NC(=O)C1(C)CCCN(C(=O)c2cccc(C)c2C)C1 (stereo unspecified)	.	.	.	.	-1%	.	.	.	.
CN1CCN(S(=O)(=O)c2cccc(C(=O)Nc3ccccc3N3CCCC3)c2)CC1	-13%	33	-8%	6%	-1%	-7%	.	.	.
CN(C)Cc1c(C(=O)N/N=C/c2ccccc2OCc2c(F)cccc2Cl)nnn1-c1nonc1N	3%	-2	4%	37µM*	0%	-3%	-4	0%	7.1µM*
O=C(NC1CCCCC1)C(c1cccs1)N(C(=O)c1ccco1)c1ccc2c(c1)OCCO2 (stereo unspecified)	4%	0	0%	?	3%	-18%	-1	-20%	?
CC(C)c1ccc(NC(=O)C(c2ccccc2)N2CC(=O)Nc3ccccc32)cc1 (stereo unspecified)	-16%	1	2%	?	1%	-9%	0	-2%	25µM*
CSC1=C(C#N)C(c2ccccc2C)C(C#N)=C(N)N1 (stereo unspecified)	?	6	.	?	0%	-22%	6	116%	45µM*
Cc1ccc(-n2c(=O)c3c(C)c(C(=O)N(C)C)sc3n(Cc3ccccc3C)c2=O)cc1C	.	.	?	?	-1%	-1%	-5	2%	22µM*
CCOC(=O)c1c(NC(=O)CN2CCCCC2)sc2c1CCN(C(=O)OCC)C2	23µM*	7	?	12µM*	5%	?	-2	5%	6.3µM*
CC(C)(C)c1ccc(S(=O)(=O)Nc2ccc(Cc3ccncc3)cc2)cc1	9.2µM*	-9	?	?	5%	-12%	-1	-6%	20µM*	FLuc enzyme inh=-3%;A549 tox-2=?;ARE-Fluc inh=0.021µM*
CN1CCCC1CCNc1ncnc2ccc(-c3ccc4c(c3)OCO4)cc12 (stereo unspecified)	0%	.	0%	.	.	.	.	.	.
COc1ccc(S(=O)(=O)N2CCC(C(=O)Nc3ccc(Oc4ccccc4)cc3)CC2)cc1	?	.	0%	1%	0%	-6%	.	.	.	FLuc enzyme inh=-1%;A549 tox-2=-14%;ARE-Fluc inh=?
